Measurements reported in PubChem BioAssay (Tox21).
Results filed as inconclusive are left out. Entries that show only a call come without a potency. Values without a mark were called inactive. Calls of active or inactive are those of the source. Unless noted, the call rests on the fitted dose curve; in most records, active means well fitted cell-killing curve with a large enough effect in the repeat runs; inconclusive means weak or mixed curves, or effect the other way; inactive means no such curve, though single readings can be large or run the other way.

Biological target: Progesterone receptor (Homo sapiens) (UniProt P06401)
Test: qHTS assay to identify small molecule agonists of the progesterone receptor (PR) signaling pathway (AID 1346784; calls by dose curve; further: nearly all actives have a fitted effect of over 30% in size; further: potency means the concentration at half of the fitted maximal effect)
Details: PR-UAS-bla HEK293T, beta-lactamase FRET ratio, 16 h; series mostly up to 92.4 µM
Summary of the method: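 Reporter assay, GripTite PR-UAS-bla HEK 293T cells: 16 hr exposure to DMSO-dissolved compounds at 37C, 5% CO2, in steroid-depleted (2% charcoal-stripped FBS) medium; beta-lactamase measured by FRET fluorescence.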

Progesterone receptor (Homo sapiens), sequence (P06401 whole entry, looked up): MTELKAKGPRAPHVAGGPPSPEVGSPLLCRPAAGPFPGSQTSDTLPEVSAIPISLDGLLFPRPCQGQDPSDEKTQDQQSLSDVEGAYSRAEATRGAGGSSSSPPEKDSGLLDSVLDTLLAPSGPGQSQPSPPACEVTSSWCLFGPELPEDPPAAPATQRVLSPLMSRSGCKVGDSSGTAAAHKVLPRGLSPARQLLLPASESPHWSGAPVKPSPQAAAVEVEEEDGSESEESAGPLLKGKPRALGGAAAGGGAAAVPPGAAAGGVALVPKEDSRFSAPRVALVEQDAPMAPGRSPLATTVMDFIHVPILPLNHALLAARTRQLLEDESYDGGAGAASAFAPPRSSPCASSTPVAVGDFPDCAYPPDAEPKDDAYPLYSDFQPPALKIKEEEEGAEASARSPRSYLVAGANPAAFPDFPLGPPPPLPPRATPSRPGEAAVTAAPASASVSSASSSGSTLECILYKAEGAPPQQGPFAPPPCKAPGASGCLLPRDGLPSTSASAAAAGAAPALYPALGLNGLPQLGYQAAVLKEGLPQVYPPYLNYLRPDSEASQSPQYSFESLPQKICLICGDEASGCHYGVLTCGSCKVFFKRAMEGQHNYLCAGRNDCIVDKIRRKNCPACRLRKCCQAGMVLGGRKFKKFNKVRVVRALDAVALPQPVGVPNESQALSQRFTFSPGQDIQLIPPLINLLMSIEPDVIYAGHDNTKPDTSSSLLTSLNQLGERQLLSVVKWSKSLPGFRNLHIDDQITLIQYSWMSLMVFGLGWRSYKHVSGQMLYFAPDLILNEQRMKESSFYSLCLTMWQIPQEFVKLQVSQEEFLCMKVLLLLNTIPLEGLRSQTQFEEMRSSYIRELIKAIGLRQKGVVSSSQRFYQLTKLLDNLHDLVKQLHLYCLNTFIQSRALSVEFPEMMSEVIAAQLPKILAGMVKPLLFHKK

Row | Compound | Potency | activation
1 | CCOC(=O)Cn1cccc1-c1nc(-c2ccc(OC)cc2)c(-c2ccc(OC)cc2)s1 | inactive | 
2 | C=Cc1cccc(C)c1 | inactive | 
3 | Nc1nc(N)nc(-c2cc(Cl)ccc2Cl)n1 | inactive | 
4 | CCCCCC(C)OC(=O)COc1ccc(Cl)c2cccnc12 (stereo not drawn) | inactive | 
5 | O=C1OC2(c3ccc(O)cc3Oc3cc(O)ccc32)c2ccc(N=C=S)cc21 | 0.879 µM (active) | 
6 | CC(C)(C)NSc1nc2ccccc2s1 | inactive | 
7 | CCCCC(CC)COC(=O)CCCCC(=O)OCc1ccccc1 (stereo not drawn) | inactive | 
8 | Cc1c(C)c2c(c(C)c1OC(=O)c1cccnc1)CC[C@@](C)(CCC[C@H](C)CCC[C@H](C)CCCC(C)C)O2 | inactive | 
9 | [Cu+] | inactive | 
10 | O=C(O)c1cc(-c2ccc(F)cc2F)ccc1O | inactive | 
11 | O=C1c2ccccc2C(=O)N1SC1CCCCC1 | inactive | 
12 | NC(=S)NC(N)=S | inactive | 
13 | C=CCCC(=O)/C=C/C1C(C)=CCCC1(C)C (stereo not drawn) | inactive | 
14 | CC/C=C\CCCCCO | inactive | 
15 | CC1(C)CC(O)CC(C)(C)N1 | inactive | 
16 | OC[C@H]1O[C@H](O[C@H]2O[C@H](CO)[C@@H](O)[C@H](O)[C@H]2O)[C@H](O)[C@@H](O)[C@@H]1O | inactive | 
17 | C[C@H]1NCc2cc(-c3ccc4c(=O)c(C(=O)O)cn(C5CC5)c4c3OC(F)F)ccc21 |  | -1.22% [at 19 µM]

Biological target: Progesterone receptor (Homo sapiens) (UniProt P06401)
Test: qHTS assay to identify small molecule antagonists of the progesterone receptor (PR) signaling pathway (AID 1346795; active means well fitted inhibition curve with a large enough effect in the signal ratio in the repeat runs, not every such curve was filed as active; the % refers to the signal ratio; further: potency means the concentration at half of the fitted maximal effect)
Details: PR-UAS-bla HEK293T, beta-lactamase FRET ratio, 16 h; series mostly up to 92.4 µM
Summary of the method: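 Stimulus R5020 at 1 nM final; cells HEK293T PR-UAS-bla; medium with 2% charcoal-stripped FBS; compound exposure 16 hr at 37C, 5% CO2; detection by FRET beta-lactamase substrate, 2 hr, room temperature.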

Row | Compound | Potency | activity change, negative = inhibition
18 | Cc1ccc(C)cc1 | inactive | 
19 | COC(=O)c1ccccc1C | inactive | 
20 | Cc1ccc(C(C)C)cc2c(C)ccc1-2 | inactive | 
21 | CCc1ccc(Br)cc1 | inactive | 
22 | CC(C)NC[C@@H](O)COc1ccc(CC(N)=O)cc1 | inactive | 
23 | CCC(C)[O-].CCC(C)[O-].CCOC(=O)/C=C(/C)[O-].[Al+3] | inactive | 
24 | COC(C)=O | inactive | 
25 | CC(C)CCOC(=O)/C=C/c1ccccc1 | inactive | 
26 | Cc1cccc(C)c1NC(=O)c1ccc(N)cc1 | inactive | 
27 | C=CCn1c(=O)n(CC=C)c(=O)n(CC=C)c1=O | inactive | 
28 | O[C@@H]([C@H](O)[C@H](O)CBr)[C@H](O)CBr | inactive | 
29 | CC(C)Cn1cnc2c(N)nc3ccccc3c21 |  | 5.77% [at 18.9 µM]
30 | CC(C)CCCCCOC(=O)CCS | inactive | 
31 | CCCC[P+](C)(CCCC)CCCC | inactive | 
32 | Sc1nc2ccccc2s1 | inactive | 
33 | O=C(/C=C/c1ccc(O)c(O)c1)O[C@@H](C(=O)O)[C@@H](OC(=O)/C=C/c1ccc(O)c(O)c1)C(=O)O | inactive | 
34 | NC[C@H]1O[C@H](O[C@H]2[C@H](O[C@@H]3O[C@H](CO)[C@@H](O)[C@H]3O)C(O)[C@H](N)C[C@@H]2N)[C@H](N)[C@@H](O)[C@@H]1O (stereo partly drawn) |  | 0.98% [at 8.39 µM]
35 | Cc1c(C)c2c(c(C)c1O)CC[C@@](C)(CCC[C@H](C)CCC[C@H](C)CCCC(C)C)O2 | inactive | 
36 | Cc1c(F)c(N2CCNC(C)C2)cc2c1c(=O)c(C(=O)O)cn2C1CC1 (stereo not drawn) | inactive | 

Row | Compound | Potency | activity change, negative = inhibition
37 | OC[C@@H](O)[C@@H](O)CO | inactive | 
38 | CCCCCc1ccc(Cl)cc1 | inactive | 
39 | CCOC(=O)Cn1cccc1-c1nc(-c2ccc(OC)cc2)c(-c2ccc(OC)cc2)s1 | inactive | 
40 | C=Cc1cccc(C)c1 | inactive | 
41 | Nc1nc(N)nc(-c2cc(Cl)ccc2Cl)n1 | inactive | 
42 | CCCCCC(C)OC(=O)COc1ccc(Cl)c2cccnc12 (stereo not drawn) | 54.5 µM (active) | 
43 | O=C1OC2(c3ccc(O)cc3Oc3cc(O)ccc32)c2ccc(N=C=S)cc21 | inactive | 
44 | CC(C)(C)NSc1nc2ccccc2s1 | inactive | 
45 | CCCCC(CC)COC(=O)CCCCC(=O)OCc1ccccc1 (stereo not drawn) | inactive | 
46 | Cc1c(C)c2c(c(C)c1OC(=O)c1cccnc1)CC[C@@](C)(CCC[C@H](C)CCC[C@H](C)CCCC(C)C)O2 | inactive | 
47 | [Cu+] | inactive | 
48 | O=C(O)c1cc(-c2ccc(F)cc2F)ccc1O | inactive | 
49 | O=C1c2ccccc2C(=O)N1SC1CCCCC1 | inactive | 
50 | NC(=S)NC(N)=S | inactive | 
51 | C=CCCC(=O)/C=C/C1C(C)=CCCC1(C)C (stereo not drawn) | inactive | 
52 | CC/C=C\CCCCCO | inactive | 
53 | CC1(C)CC(O)CC(C)(C)N1 | inactive | 
54 | OC[C@H]1O[C@H](O[C@H]2O[C@H](CO)[C@@H](O)[C@H](O)[C@H]2O)[C@H](O)[C@@H](O)[C@@H]1O | inactive | 
55 | C[C@H]1NCc2cc(-c3ccc4c(=O)c(C(=O)O)cn(C5CC5)c4c3OC(F)F)ccc21 |  | 2.98% [at 18.9 µM]

System: not listed separately
Test: qHTS assay to identify small molecule antagonists of the progesterone receptor (PR) signaling pathway - cell viability counter screen (AID 1346798); further: nearly all actives have a fitted effect of over 50% in size
Details: PR-UAS-bla HEK293T viability, CellTiter-Glo luminescence, 16 h; series mostly up to 92.4 µM
Summary of the method: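 In the same plates used for the beta-lactamase readout, cell viability of compound- and R5020-treated PR-UAS-bla HEK293T cells (16 hr, 37C) was assessed by CellTiter-Glo luminescence.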

Row | Compound | Potency | activity change, negative = cytotoxicity
56 | Cc1ccc(C)cc1 | inactive | 
57 | COC(=O)c1ccccc1C | inactive | 
58 | Cc1ccc(C(C)C)cc2c(C)ccc1-2 | inactive | 
59 | CCc1ccc(Br)cc1 | inactive | 
60 | CC(C)NC[C@@H](O)COc1ccc(CC(N)=O)cc1 | inactive | 
61 | CCC(C)[O-].CCC(C)[O-].CCOC(=O)/C=C(/C)[O-].[Al+3] | inactive | 
62 | COC(C)=O | inactive | 
63 | CC(C)CCOC(=O)/C=C/c1ccccc1 | inactive | 
64 | Cc1cccc(C)c1NC(=O)c1ccc(N)cc1 | inactive | 
65 | C=CCn1c(=O)n(CC=C)c(=O)n(CC=C)c1=O | inactive | 
66 | O[C@@H]([C@H](O)[C@H](O)CBr)[C@H](O)CBr | inactive | 
67 | CC(C)Cn1cnc2c(N)nc3ccccc3c21 |  | 10.2% [at 18.9 µM]
68 | CC(C)CCCCCOC(=O)CCS | inactive | 
69 | CCCC[P+](C)(CCCC)CCCC | inactive | 
70 | Sc1nc2ccccc2s1 | inactive | 
71 | O=C(/C=C/c1ccc(O)c(O)c1)O[C@@H](C(=O)O)[C@@H](OC(=O)/C=C/c1ccc(O)c(O)c1)C(=O)O | inactive | 
72 | NC[C@H]1O[C@H](O[C@H]2[C@H](O[C@@H]3O[C@H](CO)[C@@H](O)[C@H]3O)C(O)[C@H](N)C[C@@H]2N)[C@H](N)[C@@H](O)[C@@H]1O (stereo partly drawn) |  | 12.4% [at 8.39 µM]
73 | Cc1c(C)c2c(c(C)c1O)CC[C@@](C)(CCC[C@H](C)CCC[C@H](C)CCCC(C)C)O2 | inactive | 
74 | Cc1c(F)c(N2CCNC(C)C2)cc2c1c(=O)c(C(=O)O)cn2C1CC1 (stereo not drawn) | inactive | 

Row | Compound | Potency | activity change, negative = cytotoxicity
75 | OC[C@@H](O)[C@@H](O)CO | inactive | 
76 | CCCCCc1ccc(Cl)cc1 | inactive | 
77 | CCOC(=O)Cn1cccc1-c1nc(-c2ccc(OC)cc2)c(-c2ccc(OC)cc2)s1 | inactive | 
78 | C=Cc1cccc(C)c1 | inactive | 
79 | Nc1nc(N)nc(-c2cc(Cl)ccc2Cl)n1 | inactive | 
80 | CCCCCC(C)OC(=O)COc1ccc(Cl)c2cccnc12 (stereo not drawn) | inactive | 
81 | O=C1OC2(c3ccc(O)cc3Oc3cc(O)ccc32)c2ccc(N=C=S)cc21 | inactive | 
82 | CC(C)(C)NSc1nc2ccccc2s1 | inactive | 
83 | CCCCC(CC)COC(=O)CCCCC(=O)OCc1ccccc1 (stereo not drawn) | inactive | 
84 | Cc1c(C)c2c(c(C)c1OC(=O)c1cccnc1)CC[C@@](C)(CCC[C@H](C)CCC[C@H](C)CCCC(C)C)O2 | inactive | 
85 | [Cu+] | inactive | 
86 | O=C(O)c1cc(-c2ccc(F)cc2F)ccc1O | inactive | 
87 | O=C1c2ccccc2C(=O)N1SC1CCCCC1 | inactive | 
88 | NC(=S)NC(N)=S | inactive | 
89 | C=CCCC(=O)/C=C/C1C(C)=CCCC1(C)C (stereo not drawn) | inactive | 
90 | CC/C=C\CCCCCO | inactive | 
91 | CC1(C)CC(O)CC(C)(C)N1 | inactive | 
92 | OC[C@H]1O[C@H](O[C@H]2O[C@H](CO)[C@@H](O)[C@H](O)[C@H]2O)[C@H](O)[C@@H](O)[C@@H]1O | inactive | 
93 | C[C@H]1NCc2cc(-c3ccc4c(=O)c(C(=O)O)cn(C5CC5)c4c3OC(F)F)ccc21 |  | -2.19% [at 18.9 µM]
